Screens deposited in PubChem by National Center for Advancing Translational Sciences (NCATS).
D3 ag – D3 dopamine receptor (human) agonism; P35462; D3R DiscoveRx beta-arrestin cells, luminescence, 90 min; max activation, %; actives 0.58% (n = 410,000); in the data active = max activation above about 30%; also: 0% is about no effect
Target sequence (P35462 whole entry, looked up): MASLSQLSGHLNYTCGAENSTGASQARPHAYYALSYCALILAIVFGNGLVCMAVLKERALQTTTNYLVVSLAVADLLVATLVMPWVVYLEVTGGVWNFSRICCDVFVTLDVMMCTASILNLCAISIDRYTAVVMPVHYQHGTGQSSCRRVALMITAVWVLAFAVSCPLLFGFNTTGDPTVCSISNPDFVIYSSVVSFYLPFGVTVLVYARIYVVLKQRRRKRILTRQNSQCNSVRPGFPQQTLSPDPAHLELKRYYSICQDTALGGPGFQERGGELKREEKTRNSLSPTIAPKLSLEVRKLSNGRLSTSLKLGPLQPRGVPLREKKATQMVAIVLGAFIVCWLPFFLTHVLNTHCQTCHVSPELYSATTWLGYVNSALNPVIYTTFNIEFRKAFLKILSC
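Agonist mode: compounds and dopamine controls were applied to plated cells for 90 min at 37 degrees C after an overnight attachment at 1500 cells/well. Luminescent read-out followed 30 - 60 minutes at room temperature with DiscoveRx detection reagent.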
D1 agonist – human D1 receptor agonism. activation, % at 2 µM. actives 1% (n = 360,000). P21728. HEK293 T-REx D1 cells, calcium flux, agonist mode; in the data active = activation above about 30%; also: 0% is about no effect
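Inducible HEK293 T-REx D1 cells, force-coupled to calcium signalling, were plated at 4000 cells/well with tetracycline and held overnight at 30 C. After no-wash calcium dye loading, compound-evoked calcium rise over 180 s flagged agonists.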
DRD3 antagonist – blocks the human D3 dopamine receptor; P35462; D3R cells, DiscoveRx beta-arrestin luminescence, antagonist mode; stronger effect = lower value; max response, negative = inhibition, %; actives 2.5% (n = 360,000); in the data active = max response below about -50%; inconclusive = no clear call, values can overlap the other calls; also: % is scaled to controls: 0 for no effect and ±100 for the full control effect
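Cells plated overnight at 1500 cells/well, then exposed to library compounds with dopamine controls for 90 minutes at 37 degrees C. DiscoveRx reagent added for 30–60 minutes at room temperature; luminescence read, quantitative HTS format.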
D1 potentiator – potentiators of human D1 dopamine receptor; P21728; potentiation, % at 10 µM; HEK293 TREx D1 cells, calcium flux, dopamine EC20 potentiation; AID 504651; actives 0.036% (n = 360,000); in the data active = potentiation above about 30%; also: 0% is about no effect
D1 antagonist – blocks dopamine activation of the human D1 receptor; P21728; HEK293 TREx D1 cells, calcium flux, dopamine EC80; stronger effect = lower value; activity change, negative = inhibition, % at 10 µM; actives 3.2% (n = 360,000); in the data active = activity change below about -30%; also: % is scaled to controls: 0 for no effect and ±100 for the full control effect
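Compound effects on dopamine-evoked calcium signalling were measured in tetracycline-induced HEK293 Trex D1 cells. Dopamine at EC80 followed a 180 s compound pre-read, and fluorescence was tracked kinetically for 180 s more.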
* = called active by the depositor. This is a sample that favours compounds with a hit; in the whole collection about 6.1% have one here.

`Cc1c(CN(C)CCc2ccccc2)c(=O)n(-c2ccccc2)n1C` gave D3 ag -29, D1 agonist 2, DRD3 antagonist -77*, D1 potentiator -5 and D1 antagonist 12.
For COc1ccc(Oc2ccc(N/C=C3\CCCC3=O)cc2)cc1 the results were D3 ag -9, D1 agonist 7, DRD3 antagonist 0, D1 potentiator -5 and D1 antagonist 3.
Screening Cc1ccc2c(c1)C(c1ccncc1)=NNC(c1ccccc1)=N2 returned D3 ag 6, D1 agonist 3, DRD3 antagonist 4, D1 potentiator 4 and D1 antagonist -20.
`Cc1cc(C)n2cc(CSc3ccc(Cl)cc3)nc2n1` gave D3 ag 1, D1 agonist 2, DRD3 antagonist 1, D1 potentiator -18 and D1 antagonist 4.
`CCOc1ccc(-c2c(C(=O)N/N=C/c3ccc(O)cc3)nnn2-c2nonc2N)cc1` gave D3 ag -1, D1 agonist 2, DRD3 antagonist -8, D1 potentiator -20 and D1 antagonist 40.
For COc1ccc(-c2noc(C3CCCN(C(=O)c4ccccc4)C3)n2)cc1 (centres undefined) the results were D3 ag 0, D1 agonist 6, DRD3 antagonist 12, D1 potentiator -3 and D1 antagonist -39*.
For CCN1C(=O)C(=Cc2cccc(OC)c2Oc2ccc([N+](=O)[O-])cc2[N+](=O)[O-])SC1=S the results were D3 ag -27, D1 agonist 0, DRD3 antagonist -70*, D1 potentiator 2 and D1 antagonist 10.
O=C(COC(=O)C1CCC(=O)N1)Nc1cc(Cl)ccc1Cl (centres undefined) was read as D3 ag 2, D1 agonist 3, DRD3 antagonist 17, D1 potentiator 2 and D1 antagonist -80*.
CCC(=O)Oc1c(Sc2ccc(Cl)cc2)c(C)nn1-c1ccccc1 was read as D3 ag -9, D1 agonist -1, D1 potentiator 1 and D1 antagonist 6.
`CNC(=O)/C(C#N)=C\c1ccc(CNS(=O)(=O)c2ccc(Cl)cc2)o1` gave D3 ag 5, D1 agonist 1, DRD3 antagonist -7, D1 potentiator -4 and D1 antagonist -69*.
CCN(Cc1ccccc1)C(=O)CCc1c(C)nc2c(c(C)nn2-c2ccc(C)c(C)c2)c1C was read as D3 ag 1, D1 agonist 1, D1 potentiator -3 and D1 antagonist 6.
`O=C(CCCCN1CCCCC1)c1ccc2c(c1)Cc1ccccc1-2` gave D3 ag -10, D1 agonist 31*, DRD3 antagonist 0, D1 potentiator -3 and D1 antagonist -36*.
CC(CNC(=O)Cn1c(-c2cccs2)cc2ccccc21)c1ccccc1 (centres undefined) was read as D3 ag 7, D1 agonist 1, D1 potentiator 0 and D1 antagonist -7.
For Cc1cccc(NC(=O)CS(=O)(=O)c2cccc3nsnc23)c1 the results were D3 ag 0, D1 agonist 1, D1 potentiator -5 and D1 antagonist -3.
For O=C(NCc1ccncc1)c1nc(-c2ccc(C(F)(F)F)cc2)no1 the results were D3 ag 3, D1 agonist 8, DRD3 antagonist 17, D1 potentiator -10 and D1 antagonist -39*.
For NC(=O)C1CCN(c2nc(-c3cc4ccccc4o3)cs2)CC1 the results were D1 agonist 23, D1 potentiator -6 and D1 antagonist -33*.
`COc1cc(N)c(Cl)cc1C(=O)NC1CCN(CCCOc2ccc(F)cc2)CC1OC` (centres undefined) gave D3 ag -22.
Screening COc1ccc(-c2cc(-c3ccccc3)nc(SCC(=O)Nc3ncc(C)s3)c2C#N)cc1 returned D3 ag -46, D1 agonist 16, DRD3 antagonist -56*, D1 potentiator -10 and D1 antagonist 5.
Cc1cc(CNC(=O)COC(=O)C2CC3CCCC(C2)C3=O)cc(C)c1O (centres undefined) was read as D3 ag 0 and DRD3 antagonist 10.
For COc1ccc(C(=O)COC(=O)Cc2n[nH]c(=O)c3ccccc23)c(OC)c1 the results were D3 ag -7, D1 agonist 2, DRD3 antagonist 11, D1 potentiator -4 and D1 antagonist 7.
Screening CO[C@H]1C=CO[C@@]2(C)Oc3c(C)c(O)c4c(O)c(c5c(c4c3C2=O)=NC2(CCN(CC(C)C)CC2)N=5)NC(=O)/C(C)=C\C=C/[C@H](C)[C@H](O)[C@@H](C)[C@@H](O)[C@@H](C)[C@H](OC(C)=O)[C@@H]1C returned D3 ag 8.
For CS(=O)(=O)c1ccc(Cl)c(NC(=O)c2cc(S(=O)(=O)N3CCOCC3)ccc2N2CCCC2)c1 the results were D3 ag -5, D1 agonist 4, DRD3 antagonist -7, D1 potentiator 4 and D1 antagonist -8.
For CNS(=O)(=O)c1cnccc1N1CCN(c2cccc(Cl)c2)CC1 the results were D3 ag -9, D1 agonist 11, DRD3 antagonist -14, D1 potentiator -9 and D1 antagonist -31*.
Screening NC(=S)NN=Cc1c[nH]c2nccnc12 returned D3 ag -31 and DRD3 antagonist active.
Screening COc1ccc(C(=O)NCC(c2ccco2)N(C)C)cc1S(=O)(=O)NCc1ccc(Cl)cc1 (centres undefined) returned D3 ag -21, D1 agonist 1, DRD3 antagonist -97*, D1 potentiator -7 and D1 antagonist 2.
For N#Cc1ccc(/C=C/C(=O)c2ccccc2)cc1 the results were D3 ag -5, D1 agonist 3, DRD3 antagonist -70*, D1 potentiator -5 and D1 antagonist -1.
COc1cc(-c2nc(C(=O)NC3CCN(Cc4ccccc4)CC3)cc3c2[nH]c2ccccc23)cc(OC)c1OC was read as D3 ag -63, D1 agonist 2, DRD3 antagonist -117*, D1 potentiator 7 and D1 antagonist -3.
CCN1CCN(C(=S)c2ccc(Cl)c(Cl)c2)CC1 was read as D3 ag -5, D1 agonist 0, DRD3 antagonist -51*, D1 potentiator -2 and D1 antagonist 12.
Screening CCCN1C=CC(=C/C=C(\C#N)C(=O)OCC)C=C1 returned D1 agonist 33*, D1 potentiator 0 and D1 antagonist -7.
`CCC(=O)N1c2ccc(S(=O)(=O)CCC(=O)N3CCN(c4cc(C)ccc4C)CC3)cc2CC1C` (centres undefined) gave D3 ag 3, D1 agonist 8, D1 potentiator 0 and D1 antagonist -5.
Screening CCOc1ccc(-n2c(Cc3ccccc3)nnc2SCc2nc(-c3ccccc3C)no2)cc1 returned D3 ag 4, D1 agonist 32*, D1 potentiator -1 and D1 antagonist -1.
